PubChem BioAssay (NCI)
Compounds without any hit were thinned out: in the full panel of roughly 83,000, 20% have a hit.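 Cells were grown in 96-well plates and exposed to the test compound at a single concentration for 48 hours; results are reported as percent growth, with values below 10 considered active.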 A number with no mark means an inactive call. Activity calls are given as the source filed them.

test system: SF-295 CNS; test: NCI-60 one-dose screen, 48 h (100 = growth as untreated, 0 = no growth, -100 = all killed); conditions: 10 µM unless noted

Structure (SMILES) | growth
O=C(Nc1cccc(-n2cc(-c3ccncc3)c(-c3ccc(O)c(Cl)c3)n2)c1)Nc1ccc(Cl)c(C(F)(F)F)c1 | -25.7% (active)
CCOc1ccccc1C(=O)OCC(=O)Nc1cccc(S(=O)(=O)N(C)C)c1 | 160%
Cn1c(N)c(N=O)c(=O)[nH]c1=O | 114%
Cc1nn(-c2ccc(Br)cc2)c2nc3c(nc12)C(=O)C(=O)c1ccccc1-3 | 97.5%
Cc1nn(-c2ccccc2)c2nc(Cl)c(/C=C/C(=O)c3ccccc3)c(-c3ccccc3)c12 | 105%
S=C(Nc1ccc(C2=NCCN2)cc1)Nc1ccc(C2=NCCN2)cc1 | 96.7%
COc1ccc(C(=O)/C=C/c2c(Cl)nc3c(c(C)nn3-c3ccccc3)c2-c2ccc(Br)cc2)cc1 | 103%
O=C1c2ccccc2-c2c1nc1ccccc1[n+]2[O-] | 108%
Cc1c(C(N)=O)sc2c1c(=O)n(Cc1ccccc1)c1nnc(S(=O)(=O)CC(=O)Nc3ccc(Cl)cc3)n21 | 35.1%
OCCOc1c(Cl)cc(Cl)cc1Cl | 100%
O=C1Nc2ccc(F)cc2/C1=C/c1nc(-c2ccc(F)cc2)n2ccccc12 | 92.1%
CCOC(=O)C(C(C)=O)c1nc2sc3cc(Cl)ccc3n2c(=N)c1C#N (centres undefined) | 74.7%
Cc1nn(-c2ccc(Cl)cc2)c2nc3c(nc12)c(=O)oc1ccccc13 | 92.7%
Cc1nn(-c2ccccc2)c2ncc3c(c12)C(=O)N(Cc1ccccc1)C3=O | 1.19% (active)
